Assay results published in PubChem BioAssay AID463173 (ICCB-Longwood Screening Facility, Harvard Medical School, 2010).
Hit rate of the full screen: of about 52,000 compounds, about 1,700 (3.3%) were called active. The entries come from a sample that favours actives as a whole. Values without a mark were called inactive. Rule as the data show it: active = survival mostly below about 52% (no sharp cut-off); inactive = mostly above about 56%.

test system: Wild type; assay: S. aureus survival, RN4220 and DeltatarO strains – OD600, teichoic acid synthesis inhibitors, primary screen (AID 463173); conditions: S. aureus RN4220 wild type/DeltatarO growth, OD600, 18 h, stronger effect = lower value, screened at 18.75 µg/mL (by protocol)

Going from `CCC(C(=O)Nc1nnc2n1CCS2)c1ccccc1` (stereo unspecified) to `CCc1cccc(C)c1NC(=O)c1cc(CN2CCCC2)on1`, the survival rises from 66% to 72%.

Going from `CCN(CC)Cc1cc(C(=O)O)oc1C(C)(C)C` to `CCN(CC)CCCNC(=O)c1c(C)oc2ncnc(N3CCOCC3)c12`, the survival rises from 106% to 136%.

Compared with `COc1ccc(-c2cc(C(F)(F)F)c(C#N)c(SCC(=O)Nc3cccc(C)c3)n2)cc1`, `O=C(Nc1ccc(OC(F)(F)F)cc1)c1cc(-c2ccc(Cl)cc2)on1` is higher in survival: 74% for the first, 105% for the second.

Compared with `CN(C(=O)CSc1cn(CC(=O)N2CCCC2)c2ccccc12)c1ccccc1`, `Cc1ccc(C)c(CS(=O)(=O)c2cn(CC(=O)N(C(C)C)C(C)C)c3ccccc23)c1` is lower in survival: 83% for the first, 77% for the second.

Compared with `Cc1ccc(C(=O)NCC(c2ccc3c(c2)OCO3)N2CCN(c3ccc(F)cc3)CC2)cc1` (stereo unspecified), `Cc1nn2c(C)c(C(=O)N3CCN(c4ccc(Cl)cc4)CC3)cnc2c1-c1ccc(F)cc1` is higher in survival: 68% for the first, 72% for the second.

Compared with `COc1ccccc1CNC(=O)CSc1ncc2c(n1)-c1cc(Cl)ccc1N(Cc1ccccc1)S2(=O)=O`, `COc1ccc(CNC(=O)CSc2ncc3c(n2)-c2ccc(Cl)cc2N(Cc2ccccc2)S3(=O)=O)cc1` is lower in survival: 73% for the first, 22% for the second.

Going from `CCc1cccc(NC(=O)CSc2ncc3c(n2)-c2ccc(Cl)cc2N(Cc2ccccc2)S3(=O)=O)c1` to `O=C(CSc1ncc2c(n1)-c1ccc(Cl)cc1N(Cc1ccccc1)S2(=O)=O)Nc1ccc(F)c(F)c1`, the survival rises from 101% to 129%.

Going from `CCc1ccc(NC(=O)Cn2c(=O)n(Cc3ccco3)c(=O)c3oc4ccccc4c32)cc1` to `CCn1c(=O)c2cc(C(=O)NCc3ccc(F)cc3Cl)sc2c2ccccc21`, the survival falls from 87% to 81%.

Compared with `COc1ccc(C2C(=O)N(C3CCCCC3)CC(=O)N2CCc2ccc(C)cc2)cc1OC` (stereo unspecified), `COc1ccc(Br)cc1CNC(=O)c1nn(-c2ccc(C)cc2)c(=O)c2c1c1ccccc1n2C` is higher in survival: 82% for the first, 126% for the second.

Compared with `Cc1ccc(NC(=O)CN2C(=O)C(c3ccccc3)=NC23CCCCC3)cc1C`, `Cc1ccccc1C(=O)Nc1ccc(C(=O)OCc2cc(=O)n3nc(C(C)C)sc3n2)cc1` is lower in survival: 89% for the first, 65% for the second.

Going from `CC1CCCC(C)N1C(=O)c1ccccc1N` (stereo unspecified) to `CC(=O)N1c2c(cc(Br)cc2S(=O)(=O)N2CCN(c3ccccc3)CC2)CC1C` (stereo unspecified), the survival falls from 108% to 98%.

Compared with `COc1ccc(-c2ccc(NS(=O)(=O)c3cccc(Cl)c3)cc2)nn1`, `COc1ccc(NC(=O)C2=C(C)Nc3nc(SCc4ccc(Cl)cc4)nn3C2c2cccc(OC)c2OC)cc1` (stereo unspecified) is lower in survival: 82% for the first, 60% for the second.

Going from `COc1cccc(N2CCN(C(=O)c3cnc4c(-c5ccccc5)c(C)nn4c3C)CC2)c1` to `Cc1ccc(N2CCN(S(=O)(=O)c3ccc4oc(=O)c5ncn(C)c5c4c3)CC2)c(C)c1`, the survival rises from 76% to 121%.

Compared with `Nc1ccc2nc(CCc3ccccc3)[nH]c2c1`, `Oc1ccc(NCc2ccc(OCc3ccccc3)cc2)cc1` is lower in survival: 106% for the first, 87% for the second.

Going from `Oc1ccc(NCc2ccccc2OCc2ccccc2Cl)cc1` to `Cc1nc2ccc(S(=O)(=O)N(CC(=O)Nc3ccc(F)cc3F)Cc3ccccc3)cc2s1`, the survival rises from 82% to 88%.

Going from `CCN(c1ncnc2c1cnn2-c1cc(Cl)ccc1C)C1CCCCC1` to `CCN(CC)CCNc1ncnc2c1cnn2-c1cc(Cl)ccc1C`, the survival rises from 80% to 98%.

Compared with `CCc1cccc(NC(=O)c2c(C)oc3nc(C)nc(N4CCCC4)c23)c1`, `Cc1nc(N2CCCC2)c2c(C(=O)Nc3ccc(C)c(Cl)c3)c(C)oc2n1` is higher in survival: 101% for the first, 130% for the second.

Compared with `Cc1ccc(CCNC(=O)c2c(C)oc3nc(C)nc(N4CCOCC4)c23)cc1`, `Cc1oc2ncnc(N3CCOCC3)c2c1C(=O)NCCc1ccccc1` is lower in survival: 124% for the first, 85% for the second.

Compared with `CCc1ccc(CNC(=O)c2c(C)oc3ncnc(N4CCOCC4)c23)cc1`, `Cc1oc2ncnc(N3CCOCC3)c2c1C(=O)NCc1ccc(Cl)cc1` is lower in survival: 133% for the first, 73% for the second.

Compared with `CCc1ccccc1N(CC)C(=O)c1c(C)oc2ncnc(N3CCOCC3)c12`, `CCCN(C(=O)c1c(C)oc2ncnc(N3CCOCC3)c12)c1ccc(Cl)c(Cl)c1` is higher in survival: 70% for the first, 74% for the second.

Compared with `Cc1oc2ncnc(N3CCCCC3)c2c1C(=O)NCC1CCN(Cc2ccc(F)cc2)CC1`, `Cc1cccc(CN2CCC(CNC(=O)c3c(C)oc4ncnc(N5CCCCC5)c34)CC2)c1` is higher in survival: 90% for the first, 98% for the second.

Compared with `CCCCN(CC)CCNC(=O)c1c(C)oc2ncnc(N3CCOCC3)c12`, `CCN(C(=O)Cn1ncc2c(=O)oc3ccc(C)cc3c21)c1cc(OC)ccc1OC` is higher in survival: 76% for the first, 86% for the second.

Compound `CCOc1ccc(Nc2nn(-c3ccc(OC(F)(F)F)cc3)nc2C(C)=O)cc1` has a survival of 123%.

In the case of `COc1ccccc1CNC(=O)CSc1ncc2c(n1)-c1ccc(Cl)cc1N(Cc1ccccc1)S2(=O)=O`, the survival was 0% (active).
With `Cc1cccc(C)c1NC(=O)CSc1ncc2c(n1)-c1ccc(Cl)cc1N(Cc1ccccc1)S2(=O)=O` the survival was -2% (active).
For `COc1cccc(N2CCN(C(=O)c3cnc4c(-c5ccc(F)cc5)c(C)nn4c3C)CC2)c1`, the survival was -6% (active).
With `Oc1ccc(NCc2ccc(OCc3ccccc3Cl)cc2)cc1` the survival was -4% (active).
For `CCN(CC)c1ncnc2c1cnn2-c1cc(Cl)ccc1C`, the survival was -6% (active).
For `Cc1ccc(CNC(=O)c2c(C)oc3ncnc(N4CCOCC4)c23)cc1`, the survival was -1% (active).
In the case of `COC(=O)CCN(C(=O)c1c(C)oc2ncnc(N3CCOCC3)c12)c1ccccc1`, the survival was 0% (active).
With `Cc1nc(N2CCOCC2)c2c(C(=O)NCCc3ccccc3)c(C)oc2n1` the survival was -3% (active).
In the case of `Cc1nc(N2CCCC2)c2c(C(=O)Nc3cccc(Cl)c3)c(C)oc2n1`, the survival was -3% (active).
For `CCCCN(CC)CCCNC(=O)c1c(C)oc2ncnc(N3CCOCC3)c12`, the survival was 14% (active).
With `Cc1oc2ncnc(N3CCCCC3)c2c1C(=O)NCC1CCN(Cc2cccc(F)c2)CC1` the survival was -6% (active).
